In all, about 69,000 compounds went through this assay and about 8,600 (12%) showed an effect of 50% or more. Many of the other results were omitted from the sample, so strong results are more common in it than they were.
Test system: Plasmodium berghei
Test: Screen against P. berghei liver stage (PbLuc), transformed with Luciferase, at 10uM
Type: functional, HepG2
Conditions: tested at 10 uM

Row | SMILES | INHIBITION
1 | Cn1nc2c(cc1=O)CN(c1nc3ccccc3s1)CC2 | -80.7%
2 | O=C(CCn1ncc2c(Cl)cccc21)NCCCO | 49.9%
3 | Cc1nc(C)n(CC2CCCN(Cc3nnc(-c4ccco4)o3)C2)n1 (stereo not given) | -0.79%
4 | CN(C)C(=O)N1CC[C@@H](c2ccc3ccccc3c2)[C@H](O)C1 | 2.18%
5 | CSc1cccc(CNC(=O)[C@H]2CNC[C@H](C(=O)N3CCOCC3)C2)c1 | 35.8%
6 | COc1ccccc1CNC(=O)CNCCn1cc(C)cn1 | 7.27%
7 | CC(Nc1cccc2c1OCCO2)C(=O)Nc1ccc(Cl)cc1 (stereo not given) | -10.3%
8 | C=C(Cl)CN1CCC(C(=O)c2cc(F)ccc2F)CC1 | 17.8%
9 | O=C1C[C@H]2[C@H](CCN2C(=O)c2cc[nH]n2)N1Cc1cccnc1 | 40.8%
10 | COCCN1C[C@@H]2CN(c3cnccn3)C[C@@H]2C1=O | 14%
11 | CCc1nc2ccccc2n1C(CC)C(=O)N(C)CCc1noc(C)n1 (stereo not given) | -4.12%
12 | CN(Cc1ccco1)C(=O)C1=NN(C)C(=O)CC1 | -14.3%
13 | COc1cc(C)sc1C(=O)N1CCCCC1c1ccccn1 (stereo not given) | 47.7%
14 | CCN(CC)C(=O)CNC(=O)c1ccc(-c2ccsc2)nc1C | 34.5%
15 | Cn1cc(CN2CC[C@H]3C[C@@H](c4nc(C5CC5)cs4)O[C@@H]3C2)cn1 | 47%
16 | CC(c1ccco1)N(C)Cc1cc2cc3c(cc2[nH]c1=O)OCO3 (stereo not given) | 16.9%
17 | CNC(=O)C1(c2cnccn2)CCCN1C(=O)c1ccccc1F (stereo not given) | 13.5%
18 | CC(C)c1nc(CNC2CCCN(c3cccnn3)C2)no1 (stereo not given) | 78.2%
19 | COC(=O)N1CCCCC1C(=O)N1CCN(c2cccnc2)CC1 (stereo not given) | 82.2%
20 | CNC(=O)c1cc2c(nc1NCC1CC1)CCN(c1ncccn1)CC2 | -17.1%
21 | Cc1nnc2n1CCN(Cc1csc(COc3ccccc3)n1)C2 | -0.113%
22 | O=C(CCN1CCC(C(=O)c2cc(F)ccc2F)CC1)NC1CC1 | -1.58%
23 | C[C@@H]1CN(Cc2nc(Cc3ccccc3F)no2)C[C@H](C)O1 | 3.93%
24 | CCC[C@H]1CN(CCS(C)(=O)=O)C[C@@H]1NC(=O)c1ccccn1 | 26.6%
25 | CN1CC2(CCN(C(=O)c3ccc(-n4cccn4)cc3Cl)C2)OC1=O (stereo not given) | 32.5%
26 | CCCc1cc(C(=O)N[C@H](C)[C@@H](O)c2ccc(O)cc2)n(C)n1 | 20.3%
27 | CC(=O)N1CCCCC1c1nc(C)cc(-c2ccccc2C(=O)O)n1 (stereo not given) | 15.9%

Row | SMILES | INHIBITION
28 | CCc1cc(N(C)Cc2noc(CC(C)C)n2)ncn1 | 57.6%
29 | Cc1nccc(C2(C)CCCNC2)n1 (stereo not given) | 40.4%
30 | CNC(=O)[C@@H]1C[C@@H](NC(=O)c2cn(C)nc2C)CN1Cc1sccc1C | 25.8%
31 | CCN(C)C(=O)c1cccc(S(=O)(=O)NCCc2nc(C)cc(=O)[nH]2)c1 | 45.2%
32 | COc1cc(-c2nc(C3CC3)nn2-c2ccnc(C)c2)nc(OC)n1 | -10.2%
33 | Cc1cc(C(F)(F)F)nn1CCCNC(=O)C1CCCO1 (stereo not given) | 60.4%
34 | O=C1CC2(CCCCN2C(=O)c2ccco2)CN1c1cccnc1 (stereo not given) | 76.5%
35 | COc1ccc(CN(Cc2c[nH]cn2)CC2CCCO2)c(OC)c1 (stereo not given) | 25.6%
36 | CCN(CC1COc2ccccc2O1)C(=O)CCn1cncn1 (stereo not given) | -4.4%
37 | COCCN1CCC2(CC1)CCN(Cc1ccccn1)CC2 | -67.6%
38 | O=C(CCn1c(C(F)F)cc2cccnc21)NC1CC1 | 22%
39 | CS(=O)(=O)CCNC(=O)c1cc2ccccc2nc1N1CCCC1 | -1.37%
40 | CN(C)c1ncc2c(O)nc(C3CCNCC3)cc2n1 | -9.51%
41 | CC(NC(=O)NCC(C)(C)C(N)=O)c1nc(-c2ccccc2)cs1 (stereo not given) | 28.6%
42 | C=C(C)CN1CCC(NC(=O)c2scnc2C)CC1 | -6.44%
43 | CN(Cc1nc(-c2ccoc2)no1)C1CCCN(c2cccnn2)C1 (stereo not given) | 7.12%
44 | Cn1nccc1CCC(=O)N1CCCC(Cc2cccnc2)C1 (stereo not given) | 56%
45 | CC(NC(=O)NCCCN1CCc2ccccc2C1)c1nncn1C (stereo not given) | -120%
46 | CCC(=O)Nc1ccc(C(C)NC(=O)COC)cc1 (stereo not given) | -68%
47 | COc1ccc(CN2C[C@@H]3C(CC(=O)N4CCCC4)[C@@H]3C2)cc1 (stereo not given in full) | 17.4%
48 | c1ncn(CC2CCCN(CC3CCCCC3)C2)n1 (stereo not given) | -1.75%
49 | CC(C)NC(=O)N1CCCC2(CCN(c3ccccc3)C2=O)C1 (stereo not given) | -20.8%
50 | Cc1nc(C)n(C2CCCN(C(=O)CCc3cscn3)C2)n1 (stereo not given) | 37.9%
51 | CC(C)(C)NC(=O)c1ccccc1NC(=O)c1ccncc1 | 30.1%
52 | Cc1csc(CNC(=O)NCC2(c3ccc4c(c3)OCO4)CC2)n1 | 2.29%
53 | CCN(CC)C(C(=O)Nc1ccc2c(c1)CCC(=O)N2)c1ccccc1 (stereo not given) | 56.8%
54 | CC(C)(O)CN1CCN(C(=O)c2ccc3c(c2)COC3)CC1 | -1.14%

Row | SMILES | INHIBITION
55 | CC(C)n1[nH]c(=O)c2c1NC(=O)CC2c1ccncc1 (stereo not given) | -19.1%
56 | CC(C)(C)c1ccc(CN2C[C@H]3CC(O)C[C@H]3C2)c(OCC(N)=O)c1 (stereo not given in full) | -2.85%
57 | CC(C)c1nnc2n1CC(CNCc1nc3ccccc3o1)CC2 (stereo not given) | 13%
58 | Cc1cc(C)c(N(CC(O)CNCc2ccco2)S(C)(=O)=O)c(C)c1 (stereo not given) | 9.96%
59 | COC(=O)c1cccc(C(=O)N(CCC#N)CC(C)(C)C)c1 | 68.6%
60 | NC(=O)c1csc(C(=O)N2CCCCC2Cn2cccn2)c1 (stereo not given) | 17.8%
61 | CCC(CN1CCCCC1)NC(=O)C1(c2ccc(F)cc2)CC1 (stereo not given) | 48.2%
62 | O=C(NC1CC1)c1cccc(S(=O)(=O)NCCc2nc(C3CC3)no2)c1 | -86.5%
63 | CN(C)c1cc(CNC(=O)c2ccc(O)nc2)ccn1 | 9.64%
64 | Cc1cc2n(n1)CC(CNCc1ccc(OCC3CC3)nc1)CN2 (stereo not given) | 60.7%
65 | Cn1cc(N2CCC3(CCN(C(=O)c4cccn4C)C3)C2=O)cn1 (stereo not given) | 23.6%
66 | Cc1ccc(NC(=O)N2CCCC(N(C)C)C2)c(Br)c1 (stereo not given) | 15.1%
67 | Cc1ccc2c(c1)OCCCC2NCc1nnc2n1CCCCC2 (stereo not given) | -14.2%
68 | CCCNCc1ccc(-c2ccnc3[nH]ccc23)cc1 | 78.8%
69 | CC(=O)N1CCCC2(CCN(Cc3ccc(Cl)c(F)c3)C2)C1 (stereo not given) | 13.7%
70 | COCCN(C)C(=O)c1ccccc1-n1cccn1 | 63.8%
71 | N#Cc1ccc(C(=O)N2CC[C@H]3[C@@H]2CCC(=O)N3c2cccnc2)cc1 | 23.9%
72 | O=C(c1ccsc1)N1CCN2C[C@H](OCc3cccnc3)C[C@H]2C1 | 21.6%
73 | CC1=C(C#N)C(=O)NC(=O)/C1=C\c1c(C)[nH]n(-c2ccccc2)c1=O | -25.6%
74 | CSc1ccc(-c2nc(CN3CCC(NC(C)=O)C3)c(C)o2)cc1 (stereo not given) | 66.8%
75 | CC(C)c1nc(-c2cc(C(=O)NCCN(C)C)c3ccccn23)cs1 | -2.41%
76 | Fc1ccc(C2(CNCCc3cccs3)CCOC2)cc1 (stereo not given) | 63.1%
77 | CC(C)c1ccc(C2CC(=O)Nc3c2cnn3C)cc1 (stereo not given) | 14.7%
78 | CCc1ncc(C(=O)N2CCn3c(CC)nnc3C2)s1 | 53.9%
79 | COCCOCC(=O)Nc1ccc(C)cc1F | -29.2%
80 | CC(C)(C)n1ncc2c1CCCC2NCc1ccc2c(c1)OCCO2 (stereo not given) | 93.1%
81 | CC(CNS(N)(=O)=O)Oc1cccc(Cl)c1 (stereo not given) | 14.9%

Row | SMILES | INHIBITION
82 | Cc1nccn1-c1cccc(C2CCCN(C(=O)c3cc[nH]n3)C2)n1 (stereo not given) | 53.8%
83 | CC1CCC(NC(=O)CNC2(c3cccc(Br)c3)CCOCC2)CC1 (stereo not given) | -7.46%
84 | COc1ccc(OC)c(CCNc2ncc(S(N)(=O)=O)s2)c1 | -19.9%
85 | Cc1n[nH]c(C2CN(C(=O)Cn3ccccc3=O)CCO2)n1 (stereo not given) | 34.5%
86 | Cc1ccc(CS(=O)(=O)N2CC[C@H]3[C@H]2CC(=O)N3C)cc1 | 15.4%
87 | CC(=O)N1CCOC(c2cncc(CCC(N)=O)n2)C1 (stereo not given) | 10.9%
88 | OC1(c2cn(C3CCN(C4CCSC4)CC3)nn2)CCCC1 (stereo not given) | -23%
89 | CC(C)N1CCO[C@@H]2CN(C(=O)NCc3ccccc3)CC[C@@H]2C1 | 32.1%
90 | O=c1c2cc3c(cc2nnn1Cc1ccccc1)OCCO3 | 15.1%
91 | COc1ccccc1-c1csc(NC(=O)N2CCN(C)CC2C)n1 (stereo not given) | -9.08%
92 | O=C(c1ccccn1)N1CCN(C(c2ccccc2)C(F)(F)F)CC1 (stereo not given) | 51.7%
93 | CCc1nnc(NC(=O)c2ccc(C3CCCN3CC(C)C)s2)s1 (stereo not given) | 15.9%
94 | Cc1cnn(CC2CCCN2CC(=O)N(C)Cc2ccc(C)o2)c1 (stereo not given) | -10.3%
95 | CN(CCOc1ccccc1F)C1CCOC1=O (stereo not given) | 33%
96 | CCN(CC)CC1CCN(C(=O)CCn2cccn2)CC1 | 17.15%
97 | COc1cc(Oc2ccc(C(F)(F)F)cn2)ccc1CN1CCCC1 | 91.5%
98 | Cc1cc(C(=O)N2CC[C@H]3[C@H]2CCN3S(C)(=O)=O)c(C)o1 | 39.4%
99 | N#Cc1cn[nH]c1NCc1cc(I)cc(I)c1O | 19.7%
100 | O=C(NCCN1CCOCC1)c1nc2ccccc2c(=O)[nH]1 | 45.7%
101 | c1ccc(C2CN(C3CC3)CC3(CCN(Cc4ncc[nH]4)CC3)C2)cc1 (stereo not given) | 53.3%
102 | CN1CCC(N(Cc2ccco2)S(=O)(=O)c2ccc(Cl)cc2)CC1 | 27.9%
103 | COc1ncc(Cl)c(NCc2ccc(C(=O)N(C)C)cc2)n1 | 58.9%
104 | Cc1ccc(CN2CC[C@H]3C[C@@H](c4nc(C5CC5)cs4)O[C@@H]3C2)o1 | 63.5%
105 | CCc1noc(CN2CCN(C(=O)c3ccccc3F)CC2)n1 | 43.3%
